# Source: PubChem BioAssay (NCATS)
# Records with an inconclusive call do not appear. Where a call stands in place of a potency, no number is given. Unmarked numbers belong to inactive results. The source made the active and inactive calls. The call rests on the fitted dose curve; in most records, active means well fitted curve in the direction sought with a large enough effect; inconclusive means small, poorly fitted or top-dose-only effect, or another doubt; inactive means no such curve, though single readings can be large; an effect the other way counts as inactive or inconclusive.
# How the values were obtained:
# [1] = molecular target: Aldehyde dehydrogenase, mitochondrial (Homo sapiens) (UniProt P05091); assay: qHTS for Inhibitors of the Aldehyde Dehydrogenase Family (ALDH2) Primary screen (AID 2061308); further: nearly all actives have a fitted effect of over 55% in size
# [2] = molecular target: Retinaldehyde dehydrogenase 3 (Homo sapiens) (UniProt P47895); assay: qHTS for Inhibitors of the Aldehyde Dehydrogenase Family (ALDH1A3) Primary screen (AID 2061315)
SMILES,Potency [1],Potency [2],"activity change, negative = inhibition [1]","activity change, negative = inhibition [2]"
Cc1ccc(C)c(SC2=CS(=O)(=O)c3ccccc32)c1,inactive,inactive,,
O=C(C[C@H]1CC[C@@H](C(=O)Nc2ccc(S(=O)(=O)Nc3nccs3)cc2)C1)c1ccccc1,inactive,inactive,,
C=C(C(=O)OC)[C@@H]1CC=C2C=CC(=O)[C@H](C)[C@@]2(C)C1,inactive,inactive,,
CCCCNc1nc(C)nc2c1nc(-c1ccccc1)n2CC(C)(C)CN(C)C,inactive,inactive,,
CS(=O)(=O)c1ccc(C(=O)OC(C(=O)NC2C3CC4CC(C3)CC2C4)c2ccccc2)cc1[N+](=O)[O-] (stereo not given),inactive,inactive,,
C=C1C(=O)O[C@@H]2/C=C(/C)[C@@H](OC(C)=O)C/C=C(\C)C[C@@H](OC(=O)/C(=C/CO)CO)[C@@H]12,inactive,inactive,,
Cc1cnc(-c2ccccc2C(C)C)nc1NCc1ccc(C#N)cc1,inactive,inactive,,
O=C1CCCC2=C1C1(CCCCC1)N=C(Nc1nc3ccccc3o1)N2,inactive,inactive,,
O=[S+]([O-])(c1ccc2nsnc2c1)N1CCN([S+](=O)([O-])c2c(F)cccc2F)CC1,inactive,inactive,,
COc1ccc(Cl)cc1C(=O)Nc1nc(-c2ccccc2)cs1,inactive,inactive,,
CC1(C)CC[C@]2(C(=O)O)CC[C@]3(C)C(=CCC4[C@@]5(C)CC[C@H](O[C@@H]6O[C@H](C(=O)O)[C@@H](O)[C@H](O[C@@H]7O[C@H](CO)[C@H](O)[C@H](O)[C@H]7O)[C@H]6O[C@@H]6O[C@H](CO)[C@@H](O)[C@H](O)[C@H]6O)C(C)(C)C5CC[C@]43C)[C@@H]2C1 (stereo not given in full),,,-3.97% [at 11.2 µM],11.9% [at 11.2 µM]
CC1=CC(=O)CC(C)(C)C1CCC(C)OC1OC(COC(=O)c2cc(O)c(O)c(O)c2)C(O)C(O)C1O (stereo not given),inactive,inactive,,
O=S(=O)(NC1CCN(S(=O)(=O)c2c(F)cccc2F)CC1)c1ccc2c(c1)OCCO2,inactive,inactive,,
COc1cc(O)c(C(CC(=O)N2CCC(c3ccccc3)CC2)c2ccc(C)cc2)c(OC)c1 (stereo not given),inactive,inactive,,
Cc1ccc(OCCn2c(CCNC(=O)c3cccc(Br)c3)nc3ccccc32)cc1,inactive,inactive,,
CCOC(=O)c1nn(-c2ccccc2)c(=O)c2c(N)scc12,inactive,inactive,,
CCCCC(O)C(=O)Nc1cc(C(F)(F)F)ccc1Cl (stereo not given),inactive,inactive,,
CN(C)c1ccc(CNc2nc(-c3ccccc3C(F)(F)F)nc3ccccc23)cc1,inactive,inactive,,

SMILES,Potency [1],Potency [2],"activity change, negative = inhibition [1]","activity change, negative = inhibition [2]"
C/C=C(\C)[C@@H]1C(C)=C[C@@H]2[C@H]([C@@H]1/C=C/C=C/C(=O)O)[C@@H](C)CC[C@@H]2O,inactive,inactive,,
Cc1ccc(S(=O)(=O)Nc2cc(C(=O)Nc3nc(-c4ccccc4)cs3)ccc2Cl)cc1,inactive,inactive,,
COc1cc(Nc2nc(-c3ccncc3)nc3ccccc23)ccc1Cl,inactive,inactive,,
O=C(O)c1ccc2c(c1)C(=O)N([C@@H](C(=O)O)C(c1ccccc1)c1ccccc1)C2=O,inactive,inactive,,
O=C(Nc1ccc(S(=O)(=O)Nc2nccs2)cc1)C1CCC2(CC1)CC2,inactive,inactive,,
Fc1ccccc1N1CCN(c2nc(-c3cccs3)nc3ccccc23)CC1,inactive,inactive,,
CCOc1ccc(CCNC(=O)c2cc3sccc3n2CCN2CCOCC2)cc1OCC,inactive,inactive,,
Nc1cccc(OCCn2c(CCNC(=O)C3CCCCC3)nc3ccccc32)c1,inactive,inactive,,
CC(C)(C)c1ccc(-c2ccc(=O)n(CC(=O)NCCc3ccccc3)n2)cc1,inactive,inactive,,
O=C(NCCc1nc2ccccc2n1CCOc1ccccc1[N+](=O)[O-])C1CCCCC1,inactive,inactive,,
Cc1ccc(-c2csc(NC(=O)c3ccccc3NS(=O)(=O)c3ccc(C)cc3)n2)cc1,inactive,inactive,,
Cc1cccc(NC(=O)c2cc(-c3ccc(C)c(C)c3)nc3ccccc23)c1,inactive,inactive,,
FC(F)(F)c1ccccc1-c1nc(NCc2cccc3ccccc23)c2ccccc2n1,inactive,inactive,,
O=C(COc1ccccc1Br)NCCc1nc2ccccc2[nH]1,inactive,inactive,,
CC(C)Nc1oc(-c2cccc3ccccc23)nc1C#N,inactive,inactive,,
CN(C)c1cccc(-c2nccc(N3CCC(C(N)=O)CC3)n2)c1,inactive,inactive,,
C/C=C/c1ccc(O[C@@H]2O[C@H](CO)[C@@H](O)[C@H](O)[C@H]2O)c(OC)c1,inactive,inactive,,
